Source: PubChem
A selection: hits, their analogues and other compounds. The true share with any hit is near 18%.
VDR inhibitor: inhibitors of human vitamin D receptor | P11473 | VDR-SRC2-3 peptide fluorescence polarization, 2 h | Potency, µM, without a hit: max response, negative = inhibition, hits mostly inhibitors | 400,000 compounds, 0.93% hits
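Compounds are added to VDR with labelled SRC2-3 coactivator peptide and held 2 h at room temperature. Inhibition of the VDR–peptide interaction is then read as a change in fluorescence polarization.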
KAT2A inh: inhibitors of human GCN5L2 histone acetyltransferase. GCN5L2 HAT assay, ThioGlo1 CoA-SH fluorescence. Q92830. 390,000 compounds, 0.21% hits. Potency, µM (highest dose often 58.9 µM), for the others: at the highest dose activity change, negative = inhibition, actives largely listed as inhibitors
Target sequence (Q92830 whole entry, looked up): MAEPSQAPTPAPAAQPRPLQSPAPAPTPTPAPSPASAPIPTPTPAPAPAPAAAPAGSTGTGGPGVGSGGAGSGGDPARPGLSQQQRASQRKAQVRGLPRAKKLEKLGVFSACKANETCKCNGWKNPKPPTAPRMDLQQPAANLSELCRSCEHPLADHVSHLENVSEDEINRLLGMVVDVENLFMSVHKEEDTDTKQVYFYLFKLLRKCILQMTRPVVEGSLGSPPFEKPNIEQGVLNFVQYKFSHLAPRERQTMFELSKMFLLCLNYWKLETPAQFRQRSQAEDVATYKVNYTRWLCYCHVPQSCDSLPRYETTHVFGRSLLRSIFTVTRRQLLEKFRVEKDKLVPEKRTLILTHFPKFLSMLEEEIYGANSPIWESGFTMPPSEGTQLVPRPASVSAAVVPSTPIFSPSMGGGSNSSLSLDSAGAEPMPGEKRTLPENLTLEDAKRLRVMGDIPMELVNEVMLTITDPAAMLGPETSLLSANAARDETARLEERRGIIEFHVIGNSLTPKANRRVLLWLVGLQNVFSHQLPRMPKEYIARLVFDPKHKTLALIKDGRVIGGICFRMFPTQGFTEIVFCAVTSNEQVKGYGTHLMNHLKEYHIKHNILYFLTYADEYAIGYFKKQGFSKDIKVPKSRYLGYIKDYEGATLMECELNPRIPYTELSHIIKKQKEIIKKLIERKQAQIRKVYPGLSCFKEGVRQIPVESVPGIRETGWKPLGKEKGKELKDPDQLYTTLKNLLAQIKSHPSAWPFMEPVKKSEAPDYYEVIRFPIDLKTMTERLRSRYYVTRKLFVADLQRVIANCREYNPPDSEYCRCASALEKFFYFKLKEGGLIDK
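qHTS, 1536-well. 20nM enzyme, pH 7.5 HEPES/EDTA/Tween-20 buffer; 15 min compound preinc., RT. Start: 75uM H3(1-25), 70uM AcCoA, 50uM ThioGlo1. Read Ex340/Em540 at t=0 (autofluorescence flag) and t=20 min.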
TDP1 inh: TDP1 (human) enzyme inhibition. recombinant TDP1, AlphaScreen DNA substrate cleavage. Potency, µM (highest dose often 130 µM), for inactives: top-dose activity change, negative = inhibition, hits mostly inhibitors. 350,000 compounds, 0.28% hits. AID 485290; note: nearly all actives have a fitted effect of over 40% in size
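Steps: enzyme plus compound, 15 min RT; add biotin/phosphotyrosine-FITC oligonucleotide (15 nM final), react 5 min; add donor/acceptor beads (10 ug/ml final), 10 min; read AlphaScreen. Tdp1 at 1 nM final.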
DT40 TDP1 CPT: DT40-hTDP1 cell growth loss with CPT; chicken DT40 Tdp1-/-;hTDP1 cells + 20 nM CPT, ATP luminescence, 48 h; Potency, µM (doses to about 46.2 µM), without a hit: top-dose activity change, negative = growth inhibition, actives largely listed as inhibitors; 420,000 compounds, 12% hits; AID 686979; note: nearly all actives have a fitted effect of over 55% in size
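Cell growth measured by CellTiter-Glo luminescence after a minimum 48 h, 37 C compound exposure with 20 nM CPT in Tdp1-knockout DT40 cells stably expressing hTDP1, seeded 400/well; qHTS titration format.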
PLK1 PBD block: PLK1 (human) polo-box domain binding inhibition; P53350; Plk1 PBD binding of FITC phosphopeptide, fluorescence polarization; 360,000 compounds, 2.8% hits; AID 720504; Potency, µM, without a hit: max response, negative = inhibition, most hits filed as inhibitors; note: series mostly up to about 57 µM; nearly all actives have a fitted effect of over 65% in size
TDP1 cell noCPT: qHTS for Inhibitors of human tyrosyl-DNA phosphodiesterase 1 (TDP1): qHTS in cells in absence of CPT | DT40 Tdp1-/- hTDP1 cells, no CPT, ATP luminescence, 48 h | Potency, µM (titrated, usually from 46.2 µM), for the others: top-dose activity change, negative = growth inhibition, hits mostly inhibitors | 420,000 compounds, 15% hits; note: nearly all actives have a fitted effect of over 55% in size
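Luminescent ATP content (CellTiter-Glo) served as the growth readout. Knockout chicken DT40 cells expressing human TDP1 were exposed to compounds without camptothecin for a minimum 48 hr at 37 °C.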
The depositor's hits bear a star; ? = inconclusive; / = no result shown; [ ] = remark or other dose. Calls come from the whole dose curve; as a rule, active = well fitted curve in the direction sought with a large enough effect; inconclusive = small, poorly fitted or top-dose-only effect, or another doubt; inactive = no such curve, though single readings can be large; an effect the other way counts as inactive or inconclusive. % is set by controls: 0 for no effect and ±100 for the full control effect; potency is the fitted concentration of half-maximal effect.

SMILES	VDR inhibitor	KAT2A inh	TDP1 inh	DT40 TDP1 CPT	PLK1 PBD block	TDP1 cell noCPT
Cc1ccccc1OCc1occc1C(=O)Nc1cccc(-n2cnnn2)c1	-16%	-12%	1%	23µM*	-7%	18µM*
CCCCC1(CO)C(=O)N(c2ccccc2)N(c2ccccc2)C1=O	-18%	-6%	3%	?	-16%	?
COc1ccc(C2=CC(c3sccc3C)n3nnnc3N2)cc1 (stereo unspecified)	-6%	1%	2%	-30%	-5%	-29%
O=C(c1cc(C(F)(F)F)cc(C(F)(F)F)c1)N1CCC2(CCN(Cc3ccccc3)CC2)CC1	-11%	13%	/	?	/	?
Cc1noc(C)c1CSCC(=O)Nc1cc(C(F)(F)F)ccc1N1CCCCC1	-1%	-10%	/	18µM*	-3%	16µM*
O=[N+]([O-])c1ccc(NCCCNS(=O)(=O)c2ccccc2)c(Cl)c1	-7%	-7%	5%	?	-9%	16µM*
COc1ccc2c(c1)CCCN2C(N)=O	7%	-9%	0%	-4%	-14%	-3%
COc1ccc(-c2cc3cc(-c4cc(OC)c(OC)c(OC)c4)ccc3o2)cc1	-11%	-7%	0%	?	-11%	-23%
COc1ccc(C(=O)Nc2ccc3nc(SCC(=O)N4CCCc5ccccc54)sc3c2)cc1	-6%	-1%	1%	9.2µM*	/	18µM*
O=C(CSc1ccccc1)Nc1ccncc1	-15%	-10%	9%	?	?	?
O=C1NC(Cc2ccc(O)cc2)c2nc3ccc(Br)cc3c(=O)n2-c2cc3ccccc3cc21 (stereo unspecified)	/	/	/	12µM*	-3%	9.2µM*
O=C(O)CSc1nc2ccc(NC(=O)COc3ccc(Cl)cc3)cc2s1	5%	-15%	?	-6%	/	-4%
CCC1=Nc2cc(C(=O)N3CCCCC3)ccc2Sc2ccc(C)cc21	-7%	-6%	5%	-24%	-12%	?
Cc1ccc(-c2nc(SCC(=O)c3c(N)n(C)c(=O)n(C)c3=O)n[nH]2)cc1	-5%	-11%	4%	5%	-13%	5%
COc1ccc2[nH]c(C(O)C(O)c3nc4c(OC)c(OC)ccc4[nH]3)nc2c1OC (stereo unspecified)	/	/	/	1µM*	/	0.28µM*
Cc1cccc(NS(=O)(=O)c2ccc3c(c2)n(C)c(=O)n3C)c1C	18%	2%	2%	23µM*	/	?
COC(=O)c1c(C)sc(-c2c(-c3cccc(OC)c3)[nH]c3c2c(=O)[nH]c(=O)n3C)c1O	0%	-12%	2%	-3%	/	-26%
Cc1ccc(C(C)C)c(OCCSc2nc3ccccc3n2CC(O)CO)c1 (stereo unspecified)	1%	-14%	1%	13µM*	/	16µM*
CCCCC/C=C\C/C=C\CCCCCCCC(=O)NC(C)c1ccccc1 (stereo unspecified)	/	/	/	-15%	/	3%
Cc1onc(-c2c(Cl)cccc2Cl)c1C(=O)Nc1nc(C(C)(C)C)cs1	-5%	-8%	7%	?	0%	23µM*
CCc1ccc([C@@H]2C[C@H]3[C@@H](CN2S(=O)(=O)c2ccc(C)cc2)C(=O)C[C@@H](c2ccccc2)N3S(=O)(=O)c2ccc(C)cc2)cc1	/	/	/	-3%	-12%	?
CCN(C(=O)COC(=O)c1cc(=O)[nH]c2ccccc12)C1CCS(=O)(=O)C1 (stereo unspecified)	0%	-24%	/	-7%	-17%	18%
Cc1sc2nc3ccc(NCc4ccco4)nn3c(=O)c2c1C	4%	?	-4%	?	-19%	21µM*
Cc1cccc(CSc2ncc(Cl)c(C(=O)Nc3sc4c(c3C(N)=O)CCCC4)n2)c1	3%	-5%	9%	23µM*	/	8.2µM*
COCC(C)NC(=O)c1ccc2nc(-c3ccccc3)c(-c3ccccc3)nc2c1 (stereo unspecified)	-9%	-18%	-4%	?	-20%	21µM*
SMILES	VDR inhibitor	KAT2A inh	TDP1 inh	DT40 TDP1 CPT	PLK1 PBD block	TDP1 cell noCPT
COc1ccc(NC(=O)C#Cc2ccccc2)cc1	-20%	0%	3%	21µM*	?	10µM*
Cc1ccc2cc(C)c3nnc(SCC(=O)N4CCN(C(=O)c5ccco5)CC4)n3c2c1	12%	-2%	0%	-27%	-5%	?
Cc1occc1C(=O)N1CCN(S(=O)(=O)c2ccc(F)cc2)CC1	0%	-9%	-2%	-3%	2%	10%
O=C(Cc1ccc(NC(=O)N2CCSc3ncccc32)cc1)NCc1cccc(Cl)c1	2%	-8%	6%	?	/	21µM*
COc1cccc(C(=O)NC2CC3CCCC(C2)N3S(=O)(=O)c2ccccc2)c1 (stereo unspecified)	9%	-15%	2%	13µM*	?	12µM*
O=C(CN1C(=O)/C(=C/c2ccc(Cl)cc2)SC1=S)NC1C=CS(=O)(=O)C1 (stereo unspecified)	-7%	-4%	-4%	6.5µM*	-18%	5.8µM*
COc1ccc(Br)c(Cn2c(C)c(C(=O)NCc3ccc(F)cc3)sc2=O)c1	/	/	/	?	4%	?
O=C(NCCc1c[nH]c2ccccc12)c1cc2sccc2n1Cc1ccccc1	14%	3%	8%	23µM*	-6%	21µM*
CCCC(=O)N1CCN(c2ccc(NC(=O)c3ccc(Br)o3)cc2)CC1	-10%	-6%	2%	-15%	-7%	-17%
Cc1nc2ccccn2c1CN(C)C(=O)C1CCC(=O)N(CCc2cccc(F)c2)C1 (stereo unspecified)	-8%	1%	4%	-13%	2%	16%
Cc1ccc(S(=O)(=O)NN/C(=N/S(=O)(=O)c2ccccc2)c2ccccc2)cc1	10%	2%	3%	?	-1%	5%
CCOC(=O)C1=C(CNCc2ccc(C)cc2)NC(=O)NC1c1ccc(OC)cc1 (stereo unspecified)	9%	-9%	12%	21µM*	0%	21µM*
C=CCNc1ncnc2c1ncn2[C@H]1CN(Cc2ccc(F)cc2)C[C@@H](CO)O1	/	/	/	?	-3%	?
Cc1nc2c(ccc3nc(NC(=O)c4ccc5c(c4)OCCO5)sc32)s1	14%	-3%	/	16µM*	-7%	18µM*
O=C(CSc1nc2ccccc2o1)N1N=C(c2cccs2)CC1c1ccc(F)cc1 (stereo unspecified)	-6%	-7%	0%	?	-1%	?
CC[C@]1(O)CC2CN(CCc3c([nH]c4ccccc34)[C@@](C(=O)OC)(c3cc4c(cc3OC)N(C)[C@H]3[C@@](O)(C(=O)OC)[C@H](OC(C)=O)[C@]5(CC)C=CCN6CC[C@]43[C@@H]65)C2)C1 (stereo partly specified)	?	-27%	/	0.071µM*	/	0.14µM*
